Sampled rows, rich in hits. Any-hit rate of the full collection: about 3.4%.
ANO1 block – blocks the mouse calcium-activated chloride channel TMEM16A. Q8BHY3. HEK293 TMEM16A/YFP iodide influx fluorescence, ionomycin. hit rate 1.2% among 310,000. normalized B-score (activity score, 25-100; higher = stronger inhibition) at 10 µM;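 active = ratio plate-corrected score three or more library SD toward inhibition, starting fluorescence score within five deviations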;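 note: score derived from kinetic fluorescence span divided by baseline fluorescence per well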
NTR1 agonist – agonists of human neurotensin receptor NTR1 | AID 493036 | hit rate 0.17% among 330,000 | NTR1-U2OS beta-arrestin-GFP spot imaging, agonist mode | activation, % at 20 µM | P30989;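 active = activation at or above 40% of the spot to cytoplasm intensity ratio, with at least 20 cells analyzed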;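 note: 0% = DMSO without peptide and 100% = 100 nM NTR1 peptide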
ANO1 activ – activators or potentiators of mouse TMEM16A chloride channel; hit rate 0.3% among 340,000; HEK293 TMEM16A/YFP-H148Q/I152L, iodide quench fluorescence; hits give low values; Q8BHY3; AID 623877; B-score at 10 µM;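 active = fluorescence-ratio B-score plate-corrected deviation score at least 3 library SD below zero, with starting fluorescence score within 5 deviations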;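 note: channel opened by trigger with iodide after compound preincubation; score built on the fluorescence ratio of max minus min over baseline; more negative score means more quench and so TMEM16A activation or potentiation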
MEKK3 PB1 HTS – MEKK3-MEK5 PB1 interaction, increase or decrease. Q99759. bead-based flow cytometry, Alexa488-MEK5 binding to MEKK3; actives lie on both sides; 0 = blocked by unlabeled MEK5, 100 = vehicle. binding response (% of control), % at 10 µM. hit rate 1.4% among 290,000. AID 1529;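 active = binding response more than 3 SD above or below the average of its plate-row segment, actives on both sides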;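 note: Alexa488 bead fluorescence after subtracting the streptavidin-only scavenger bead signal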
Target sequence (Q99759 whole entry, looked up): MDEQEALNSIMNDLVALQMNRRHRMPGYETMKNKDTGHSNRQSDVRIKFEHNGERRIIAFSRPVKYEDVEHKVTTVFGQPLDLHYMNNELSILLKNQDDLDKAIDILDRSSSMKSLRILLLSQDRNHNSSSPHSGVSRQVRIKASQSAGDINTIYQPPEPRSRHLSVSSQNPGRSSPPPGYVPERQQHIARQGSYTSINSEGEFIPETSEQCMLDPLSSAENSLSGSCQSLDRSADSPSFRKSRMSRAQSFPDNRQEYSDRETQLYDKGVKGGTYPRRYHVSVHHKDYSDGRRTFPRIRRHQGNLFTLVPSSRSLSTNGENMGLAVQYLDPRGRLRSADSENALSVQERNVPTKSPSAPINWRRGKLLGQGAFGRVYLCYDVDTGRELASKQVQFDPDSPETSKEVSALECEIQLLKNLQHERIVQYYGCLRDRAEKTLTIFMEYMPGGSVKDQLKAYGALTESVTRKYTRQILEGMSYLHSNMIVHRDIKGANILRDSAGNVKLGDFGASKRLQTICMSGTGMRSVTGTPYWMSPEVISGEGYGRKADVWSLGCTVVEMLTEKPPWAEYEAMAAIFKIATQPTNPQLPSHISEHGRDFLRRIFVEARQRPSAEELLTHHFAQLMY
MEKK2mut PB1 HTS – signal of MEK5 binding to mutant human MEKK2 PB1 domain | bead flow cytometry, Alexa488-MEK5 binding to MEKK2 mutant | percent response, % at 10 µM | hit rate 0.35% among 290,000 | AID 1530; in the data active = percent response above about 24%, passing the limit was not always enough
MEKK2wt PB1 HTS – raises or lowers MEK5 binding to wildtype human MEKK2 PB1 domain | Q9Y2U5 | hit rate 1.1% among 290,000 | bead flow cytometry, Alexa488-MEK5 binding to MEKK2 WT; actives lie on both sides | binding response (% of control), % at 10 µM; in the data active = binding response below about 67% or above about 130%
MEKK2wt confirm – raises or lowers MEK5 binding to wildtype human MEKK2, retest | shares compounds with MEKK3 PB1 HTS | bead flow cytometry, Alexa488-MEK5 binding to MEKK2 WT; actives lie on both sides | binding response (% of control), % at 10 µM | hit rate 2.4% among 5,900 | AID 1892; in the data active = binding response below about 16% or above about 210%; inactive = in between
MEKK2mut confirm – signal of MEK5 binding to mutant human MEKK2, retest; hit rate 2% among 5,900; bead flow cytometry, Alexa488-MEK5 binding to MEKK2 mutant; percent response, % at 10 µM; shares compounds with MEKK3 PB1 HTS; in the data active = percent response mostly above about 71%, no sharp cut-off; inactive = mostly below about 38%;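 note: higher means compound restores mutant binding toward wildtype level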
MEKK3 confirm – confirmation of inhibitors of MEK5 binding to human MEKK3. shares compounds with MEKK3 PB1 HTS. bead flow cytometry, Alexa488-MEK5 binding to MEKK3; hits give low values. binding response (% of control), % at 10 µM. hit rate 1.8% among 5,900. AID 1894;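 active = binding response below 72% of control, or above a set upper limit, though filed actives all read lower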;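 note: 100% = DMSO only wells and 0% = binding blocked by excess unlabeled MEK5; lower values mean stronger disruption of MEK5 binding to MEKK3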
* hit, by the source's call; i = inactive; · = no result shown; [ ] = dose if it differs, or a comment.

SMILES	ANO1 block	NTR1 agonist	ANO1 activ	MEKK3 PB1 HTS	MEKK2mut PB1 HTS	MEKK2wt PB1 HTS	MEKK2wt confirm	MEKK2mut confirm	MEKK3 confirm
O=C(NN1C(=O)c2ccc(-c3ccc4c(c3)C(=O)N(NC(=O)c3cccnc3)C4=O)cc2C1=O)c1cccnc1	i	0.1	i	135.0*	1.0	114.0	100.0	2.0	99.0
O=[N+]([O-])c1cc2c(cc1CN1CCN(CCOCCO)CC1)OCO2	i	0.8	i	112.0	23.0	149.0*	99.0	-1.0	99.0
N/C(CS(=O)(=O)c1ccc(F)cc1)=N\O	i	-0.1	i	102.0	16.0	101.0	·	·	·
CN1C(=O)CSC1=NC12CC3CC(CC(C3)C1)C2	i	1.3	i	20.0*[inhibitor]	-17.0	30.0*[inhibitor]	107.0	2.0	107.0
CC1(C)CC(=O)N(c2ccc(C#N)cc2)C(=O)C1	i	0.4	i	100.0	-2.0	100.0	·	·	·
NC(=O)C1(c2ccccc2)CCC(=O)N1c1ccccc1 (stereo unspecified)	i	0.3	i	93.0	-22.0	83.0	·	·	·
O=C(COc1ccc(Cl)cc1Cl)N(C1CCCCC1)C1CCS(=O)(=O)C1 (stereo unspecified)	·	-0.5	i	·	·	·	·	·	·
CN(C)CCNc1ncnc2c1sc1nc(-c3ccccc3)c3c(c12)CCCC3	i	35.1	i	102.0	61.0*	201.0*	209.0*	66.0	105.0
COc1ccc(N=C2S/C(=C\c3ccc(N4CCOCC4)o3)C(=O)N2CCc2c[nH]c3ccccc23)cc1	i	-2.6	i	107.0	99.0*	161.0*	88.0	-25.0	91.0
CCOc1ccc(CCNC(=O)C(C)n2nc(C)n3c(cc4occc43)c2=O)cc1OCC (stereo unspecified)	i	-0.2	i	83.0	-44.0	69.0*[inhibitor]	101.0	-2.0	102.0
CC1CCCC(NC(=O)C2N(CCCN3CCCC3)C(=O)C3C(C(=O)Nc4cccc(Cl)c4)C4C=CC32O4)C1C (stereo unspecified)	i	1.2	i	99.0	4.0	109.0	·	·	·
Cc1ccc(OCC(O)CNS(=O)(=O)c2ccccc2C(=O)O)cc1 (stereo unspecified)	i	-4.9	i	71.0*[inhibitor]	-4.0	90.0	100.0	2.0	102.0
O=C(Nc1ccsc1C(=O)NC1CCCCC1)c1ccccc1	i	3.8	i	102.0	3.0	96.0	·	·	·
COC(=O)c1cc(-c2ccc(OC)cc2)n[nH]1	i	-1.6	i	98.0	-2.0	99.0	·	·	·
CC(C(=O)NC(=O)NC1CCCCC1)N1CCN(C(c2ccccc2)c2ccccc2)CC1 (stereo unspecified)	i	2.8	i	·	·	·	·	·	·
Cc1cc(=O)[nH]c2ccc(Cl)cc12	i	13.2	i	101.0	4.0	103.0	·	·	·
N/C(=N\N=C\c1ccco1)SC1CC(=O)N(c2ccccc2)C1=O (stereo unspecified)	i	1.5	i	94.0	-6.0	92.0	·	·	·
Cc1cccc(Sc2nc(-c3ccccc3)ncc2C(=O)O)c1	i	0.4	i	105.0	-5.0	100.0	·	·	·
COc1ccc(S(=O)(=O)N2CCCCC2)cc1NC(=O)c1cc(C)on1	i	4.0	i	87.0	-2.0	94.0	·	·	·
CC(C)CNc1nc(Oc2ccc(=O)[nH]n2)nc(N2CCOCC2)n1	i	0.9	i	102.0	8.0	98.0	·	·	·
Cc1cc(Br)cc(Br)c1OCC(=O)NNC(=O)c1ccoc1C	i	0.0	i	100.0	3.0	102.0	·	·	·
N=C(N)c1ccc(OCCCCCOc2ccc(C(=N)N)cc2)cc1	i	-0.3	i	69.0	12.0	150.0*	97.0	-14.0	66.0*
CCCN1CCC(=O)N(CCSc2ccc(NC(C)=O)cc2)CC1	i	-1.6	i	71.0*[inhibitor]	1.0	108.0	98.0	-4.0	97.0
Cn1nc(-c2ccccc2)cc1NC(=O)CCCC(=O)O	i	0.7	i	94.0	-7.0	100.0	·	·	·
OCCN1CCN(CCCN2c3ccccc3Sc3ccc(C(F)(F)F)cc32)CC1	i	15.8	i	114.0	19.0	175.0*	132.0	17.0	108.0
SMILES	ANO1 block	NTR1 agonist	ANO1 activ	MEKK3 PB1 HTS	MEKK2mut PB1 HTS	MEKK2wt PB1 HTS	MEKK2wt confirm	MEKK2mut confirm	MEKK3 confirm
O=C(Cc1ccc([N+](=O)[O-])cc1)Nc1nnc(C2CC2)s1	i	1.2	i	171.0*	1.0	107.0	104.0	-1.0	101.0
CCC(c1nnnn1Cc1cccs1)N1CCN(C(=O)c2ccco2)CC1 (stereo unspecified)	i	0.7	i	0.0*[inhibitor]	-13.0	-1.0*[inhibitor]	96.0	2.0	102.0
Cc1nc2ccc(NC(=O)c3cccnc3)cc2s1	i	-0.2	i	50.0*[inhibitor]	-13.0	60.0	105.0	7.0	104.0
COc1ccc(/C=C(/NC(=O)/C=C/c2ccccc2)C(=O)N2CCOCC2)cc1	i	-0.1	i	149.0*	1.0	108.0	108.0	7.0	106.0
O=C(Nn1c(O)c(C=C2N=c3ccccc3=N2)sc1=S)c1ccccc1Cl	i	4.2	i	82.0	-26.0	58.0*[inhibitor]	66.0	-27.0	89.0
CCOc1cc(C(=S)N2CCCCC2)ccc1OCC(=O)NCc1ccccc1	i	2.0	i	75.0*[inhibitor]	-8.0	87.0	107.0	7.0	106.0
O=C(CCCc1nc(-c2ccccc2Cl)no1)NCc1cccnc1	i	0.1	i	123.0*	9.0	117.0	100.0	0.0	100.0
CC(C)CCn1c(CN2CCN(C(=O)c3ccco3)CC2)nc2c1c(=O)n(C)c(=O)n2C	i	5.4	i	95.0	5.0	98.0	·	·	·
CC(=O)N=c1c(C#N)cc2c(=O)n3ccccc3nc2n1CCCOC(C)C	i	-0.7	i	82.0	-23.0	82.0	·	·	·
NC(=NCc1ccccc1)C(N=Nc1ccccc1)C(=O)NCc1ccccc1 (stereo unspecified)	·	·	i	·	·	·	·	·	·
COC(=O)C(NC(=O)c1ccccc1)(Nc1cc(C)cc(C)n1)C(F)(F)F (stereo unspecified)	i	1.2	i	126.0*	6.0	92.0	104.0	1.0	101.0
COc1ccc(S(=O)(=O)N2CCCCCC2)cc1NC(=O)CCCOc1ccccc1	·	-3.5	i	·	·	·	·	·	·
CCCCCC(=O)Nc1cccc(C2=NOC3(C2)C[C@H](C(N)=O)N(C(=O)CC#N)C3)c1 (stereo partly specified)	·	·	·	1.0*[inhibitor]	-14.0	1.0*[inhibitor]	99.0	-12.0	100.0
COc1ccc(-c2cc(-c3nnc(COC(=O)CC4CCCC4)o3)c3ccccc3n2)cc1OC	i	1.8	i	135.0*	0.0	93.0	95.0	-9.0	99.0

High-throughput results as filed in PubChem BioAssay.
